Data as given in PubChem BioAssay AID904 (National Center for Advancing Translational Sciences (NCATS), 2007).
Hit rate of the full screen: of about 55,000 compounds, about 530 (0.96%) were called active. Where a call stands in place of a potency, no number is given. Roughly 7% stayed inconclusive and do not appear here. For the sample, actives were picked, then their nearest neighbours and some compounds at random. Unmarked numbers belong to inactive results. Calls follow the shape of the dose curve; as a rule, active = well fitted cell-killing curve with a large enough effect; inconclusive = small, poorly fitted or top-dose-only effect; inactive = no such curve, though single readings can be large or run the other way.

Experiment: qHTS Screen for Compounds that Selectively Target Cancer Cells with p53 Mutations: Cytotoxicity of p53 Null Cells at the Nonpermissive Temperature; also: nearly all actives have a fitted effect of over 50% in size
Details: H1299 p53-null (neo) cells, 39C, ATPlite viability, 24 h; series mostly up to 46.1 µM
Method in brief: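 Concentration-response (up to 46 uM) was run for 24 h at the nonpermissive 39C on H1299-p53A138V or H1299-neo cells. ATP content was measured with ATPlite luminescence. AC50 values were Hill-modeled after normalizing between DMSO and 100 uM tamoxifen killing.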
Potency is read from the fitted curve at half-maximal effect.

SMILES | Potency | activity, negative = cell killing
CCc1ccc(CNC(=O)C2CCN(c3nn4cc(-c5ccc(F)cc5)nc4s3)CC2)cc1 | inactive | –
CCc1nn(CCCC(=O)NCc2ccc(C)cc2)c(=O)c2cc3occc3n12 | inactive | –
O=C(Cc1cccs1)Nc1nnc(SCc2ccc(F)cc2)s1 | inactive | –
C/C(CC(=O)Nc1ccc(Cl)cc1)=N\NC(=O)C(=O)NCCO | inactive | –
CCCC(=O)Nc1cc(C(=O)NCc2ccc(OC)cc2)ccc1S(=O)(=O)c1ccc(Cl)cc1 | inactive | –
CCOc1ccc(NC(=O)CN2CCN(CC(=O)Nc3ccc(OC)cc3)CC2)cc1 | inactive | –
CCCCOc1ccc(Cn2c(=O)oc3ccc(C)cc32)cc1OC | inactive | –
CC(=O)c1sc(N2C(=O)c3oc4ccccc4c(=O)c3C2c2ccc(C)cc2)nc1C (stereo not drawn) | inactive | –
COc1ccc(OCCn2cc(C(=O)C3CCCCC3)c3ccccc32)cc1 | inactive | –
COc1cccc(N2CCN(S(=O)(=O)c3cc(Br)cc4c3N(C(=O)C3CC3)CC4)CC2)c1 | inactive | –
COc1ccc(NC(=O)CN2C(=O)C(c3ccccc3)=NC23CCCCCC3)cc1OC | inactive | –
O=C(Nc1cccc(F)c1)c1coc(=O)c(Br)c1 | inactive | –
COc1cccc(CNC(=O)Cn2c(=O)c3cccn3c3ccc(F)cc32)c1OC | inactive | –
COc1ccccc1NC(=O)c1cc(S(=O)(=O)NCCc2ccccc2)ccc1F | inactive | –
Cc1[nH]c2ccccc2c1/C=N/NC(=O)CNC(=O)c1ccc2c(c1)OCO2 | – | 2.07% [at 1.84 µM]
COC(=O)c1nc2ccccc2s1 | inactive | –
COc1cccc(CNC(=O)C(=O)NCC(c2cccs2)S(=O)(=O)c2ccccc2)c1 (stereo not drawn) | inactive | –
Cc1nn2c(=O)cc(COC(=O)c3cccc(NC(=O)COc4ccccc4Cl)c3)nc2s1 | 6.31 µM (active) | –
CCN1C(=O)c2ccccc2Sc2ccc(NC(=O)Cc3ccc(OC)cc3)cc21 | inactive | –
CCOC(=O)CSC1=Nc2ccccc2C2=NC(CCC(=O)NCc3ccc(F)cc3)C(=O)N12 (stereo not drawn) | inactive | –
Cc1ccc(OCCSc2nc(-c3cccs3)nc3cc(=O)[nH]n23)cc1Cl | inactive | –
CCC(=O)N1c2ccccc2CC1C(=O)N1CCN(c2ccccc2F)CC1 (stereo not drawn) | inactive | –
COc1ccc(CCN2C(=O)C3CC=C(C)CC3C2=O)cc1OC (stereo not drawn) | inactive | –
COc1ccc(-c2nn(CC(=O)Nc3ccccc3F)c3c2cnc2ccc(F)cc23)cc1 | inactive | –

SMILES | Potency | activity, negative = cell killing
O=C(CC(NCc1cccnc1)C(=O)O)Nc1ccc(O)cc1 (stereo not drawn) | inactive | –
CCOCN(C(=O)Cn1c(C(C)O)nc2ccccc21)c1c(C)cccc1CC (stereo not drawn) | inactive | –
Oc1c(C(c2ccc(F)cc2)N2CCN(Cc3ccccc3)CC2)sc2nc(-c3ccco3)nn12 (stereo not drawn) | inactive | –
CCc1ccccc1N1C(=O)CN(S(=O)(=O)CC)CC1(C)C(=O)NC1CCCCC1 (stereo not drawn) | inactive | –
Cc1ccc(C)c(Cn2c(CCCNC(=O)C3CCCCC3)nc3ccccc32)c1 | inactive | –
CCn1c(CNC(=O)c2ccccc2)nnc1SCC(=O)N1CCN(c2ccccc2)CC1 | inactive | –
COc1ccccc1Nc1c2c(nc3ccc(NC(=O)/C=C/c4cc(OC)c(OC)c(OC)c4)cc13)CCCC2 | 10 µM (active) | –
Cc1c(NC(=O)C(C)(C)C)cccc1-c1nc2ccccc2s1 | 15.8 µM (active) | –
Cc1nn(Cc2ccc(F)cc2)c(C)c1NC(=O)c1cc(CC(C)C)on1 | inactive | –
CCC(CC)C(=O)N1CCc2cc(OC)c(OC)cc2C1COc1ccc(F)cc1 (stereo not drawn) | inactive | –
CCc1ccccc1N(C)C(=O)C1CCCN(c2ncnc3onc(-c4ccc(F)cc4)c23)C1 (stereo not drawn) | inactive | –
Cc1ccc(N(CC(=O)NCC(C)c2ccccc2)S(=O)(=O)N(C)C)cc1 (stereo not drawn) | inactive | –
COc1ccc(CCNC(=O)/C(C#N)=C2\N=C(NC(=O)c3cccs3)c3ccccc32)cc1 | inactive | –
COc1ccc(C2(CNC(=O)C(c3ccccc3)c3ccccc3)CCOCC2)cc1OC | inactive | –
Cc1ccc(OCC(=O)OCc2cc(=O)n3nc(C4CC4)sc3n2)cc1 | inactive | –
COc1cc(-c2cc3n(C)c(C)c(CCC(=O)Nc4ccc(F)cc4)c(=O)n3n2)cc(OC)c1OC | inactive | –
COCCn1c(SCC(=O)c2cc(C)ccc2C)nc2cc(C(=O)NC3CCCC3)ccc2c1=O | inactive | –
COC(=O)c1ccccc1NC(=O)Cn1c(=O)n(-c2cccc(C(F)(F)F)c2)c(=O)c2c(C)c(C)sc21 | inactive | –
Cn1c(=O)c(=O)n(C)c2cc(NC(=O)c3ccccc3Br)ccc21 | inactive | –
Cc1ccc(Cl)cc1NC(=O)CSc1nccn1C | inactive | –
CCC(C)NC(=O)Cn1c(=O)n(-c2ccc(Cl)cc2)c(=O)c2c3c(sc21)CCCC3 (stereo not drawn) | inactive | –
CCCS(=O)(=O)Nc1cccc(-c2cn3ccsc3n2)c1 | inactive | –
O=C(/C=C/c1cn(CC(O)CN2CCc3ccccc32)c2ccccc12)c1ccc(Br)cc1 (stereo not drawn) | inactive | –
O=C(ON=C1CCN(S(=O)(=O)c2ccccc2)CC1)c1ccc(Cl)cc1 | inactive | –
